According to PubChem BioAssay AID1159580 (chemical genetic matrix, 2015):
Values joined by “and” are separate entries in the source; they are usually repeats but may differ in a detail not shown here. Equal entries are not always repeated. The whole screen tested about 5,500 compounds, of which about 2,000 (36%) were called active. Not shown: some 18% with an inconclusive outcome. Rule as the data show it: active = normalized growth mostly below about 0.91 (no sharp cut-off); inconclusive = no clear call, values can overlap the other calls; inactive = mostly above about 0.92. The list shows a part of the results.

Test: chemical genetic growth profiling, strain panel (AID 1159580);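 also: tested at 20 µM; growth read once vehicle control cultures reached saturation at 30 °C; 1 = growth at the plate median or of vehicle wells; lower values mean less growth of the strain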
Conditions: S. cerevisiae deletion strains, growth OD

Measured: normalized growth

O=C1C(O)=C(O)C(=O)C(O)=C1O
inactive: locus YAL013W, strain DEP1, stronger effect = lower value 0.983 | locus YAL021C, strain ccr4, stronger effect = lower value 1 | locus YAL026C, strain drs2, stronger effect = lower value 1.02 | locus YAL030W, strain snc1, stronger effect = lower value 1 | locus YBL061C, strain skt5, stronger effect = lower value 1.03 | locus YBR009C, strain hhf1, stronger effect = lower value 0.992 | locus YBR021W, strain FUR4, stronger effect = lower value 1.01 | locus YBR023C, strain chs3, stronger effect = lower value 1.02 | locus YBR171W, strain sec66, stronger effect = lower value 1.02 | locus YBR229C, strain ROT2, stronger effect = lower value 0.964 | locus YBR231C, strain swc5, stronger effect = lower value 1.02 | locus YBR279W, strain paf1, stronger effect = lower value 1.01 | locus YCL011C, strain gbp2, stronger effect = lower value 0.991 | locus YCL016C, strain dcc1, stronger effect = lower value 1.02 | locus YCL029C, strain bik1, stronger effect = lower value 0.991 | locus YCL061C, strain MRC1, stronger effect = lower value 1.01 | locus YCL069W, strain vba3, stronger effect = lower value 1.03 | locus YCR088W, strain abp1, stronger effect = lower value 1.01 | locus YDL005C, strain med2, stronger effect = lower value 1.01 | locus YDL035C, strain GPR1, stronger effect = lower value 1 | locus YDL040C, strain nat1, stronger effect = lower value 0.997 | locus YDL074C, strain BRE1, stronger effect = lower value 0.968 | locus YDL101C, strain DUN1, stronger effect = lower value 0.965 | locus YDL134C, strain PPH21, stronger effect = lower value 0.983 | locus YDL185W, strain tfp1, stronger effect = lower value 0.959 | locus YDL192W, strain arf1, stronger effect = lower value 0.99 | locus YDR001C, strain nth1, stronger effect = lower value 1 | locus YDR069C, strain doa4, stronger effect = lower value 1.01 | locus YDR101C, strain arx1, stronger effect = lower value 1.01 | locus YDR137W, strain rgp1, stronger effect = lower value 0.984 | locus YDR150W, strain NUM1, stronger effect = lower value 0.968 | locus YDR159W, strain sac3, stronger effect = lower value 0.977 | locus YDR162C, strain NBP2, stronger effect = lower value 0.939 | locus YDR195W, strain ref2 0.999 | locus YDR297W, strain sur2, stronger effect = lower value 1.02 | locus YDR318W, strain mcm21, stronger effect = lower value 1.03 | locus YDR334W, strain swr1, stronger effect = lower value 1.01 | locus YDR335W, strain msn5, stronger effect = lower value 1.01 | locus YDR388W, stronger effect = lower value 0.991 | locus YDR392W, strain spt3, stronger effect = lower value 1.04 | locus YDR502C, strain sam2, stronger effect = lower value 0.996 | locus YEL003W, strain gim4, stronger effect = lower value 1.02 | locus YEL037C, strain rad23, stronger effect = lower value 0.998 | locus YEL061C, strain CIN8 (second series), stronger effect = lower value 1.01 | locus YEL061C, strain CIN8, stronger effect = lower value 0.987 | locus YER015W, strain faa2, stronger effect = lower value 1.01 | locus YER016W, strain bim1, stronger effect = lower value 1.01 | locus YER110C, stronger effect = lower value 0.986 | locus YER111C, strain swi4, stronger effect = lower value 0.991 | locus YER155C, strain BEM2 (second series), stronger effect = lower value 1.01 | locus YER155C, strain BEM2, stronger effect = lower value 1 | locus YER167W, strain BCK2, stronger effect = lower value 1.01 | locus YFR010W, strain ubp6, stronger effect = lower value 1 | locus YGL078C, strain dbp3, stronger effect = lower value 0.977 | locus YGL086W, strain mad1, stronger effect = lower value 1.02 | locus YGL167C, strain pmr1, stronger effect = lower value 1 | locus YGL173C, strain kem1, stronger effect = lower value 1.01 | locus YGL227W, strain vid30, stronger effect = lower value 1.01 | locus YGL240W, strain doc1, stronger effect = lower value 1.02 | locus YGL248W, strain PDE1, stronger effect = lower value 0.974 | locus YGL253W, strain hxk2, stronger effect = lower value 1 | locus YGR078C, strain PAC10, stronger effect = lower value 0.971 | locus YGR135W, strain pre9, stronger effect = lower value 0.968 | locus YGR229C, strain SMI1, stronger effect = lower value 0.969 | locus YGR252W, strain gcn5, stronger effect = lower value 1.04 | locus YHR013C, strain ard1, stronger effect = lower value 1.03 | locus YHR027C, strain rpn1, stronger effect = lower value 1.02 | locus YHR030C, strain SLT2, stronger effect = lower value 1 and 0.988 | locus YHR079C, strain IRE1 (second series), stronger effect = lower value 1 | locus YHR079C, strain IRE1, stronger effect = lower value 0.973 | locus YHR094C, strain hxt1, stronger effect = lower value 0.984 | locus YHR129C, strain ARP1, stronger effect = lower value 0.994 | locus YHR142W, strain chs7, stronger effect = lower value 1.02 | locus YHR200W, strain rpn10, stronger effect = lower value 1 | locus YIL066C, strain RNR3, stronger effect = lower value 0.977 | locus YIL073C, strain SPO22, stronger effect = lower value 1.07 | locus YIL125W, strain kgd1, stronger effect = lower value 0.967 | locus YIR030C, strain dcg1, stronger effect = lower value 0.993 | locus YJL092W, strain hpr5, stronger effect = lower value 1.01 | locus YJL095W, strain BCK1 (second series), stronger effect = lower value 1.02 | locus YJL095W, strain BCK1, stronger effect = lower value 0.991 and 0.993 | locus YJL115W, strain asf1, stronger effect = lower value 1 | locus YJL129C, strain trk1, stronger effect = lower value 1.03 | locus YJL134W, strain LCB3, stronger effect = lower value 0.995 | locus YJL154C, strain vps35, stronger effect = lower value 1.02 | locus YJL164C, strain tpk1, stronger effect = lower value 1 | locus YJL166W, strain qcr8, stronger effect = lower value 1.01 | locus YJL168C, strain set2, stronger effect = lower value 0.996 | locus YJL187C, strain SWE1 (second series), stronger effect = lower value 0.961 | locus YJL187C, strain SWE1, stronger effect = lower value 1.01 | locus YJR043C, strain POL32, stronger effect = lower value 1.03 | locus YJR066W, strain TOR1, stronger effect = lower value 0.941
